High-throughput results (PubChem BioAssay)
Vaccinia mCherry: vaccinia inhibition (mCherry reporter). Vaccinia virus mCherry reporter infection, fluorescence. Potency, µM (titrated, usually from 36.5 µM), inactives show top-dose activity change, negative = inhibition, most hits filed as inhibitors. hit rate 0.63% among 310,000. AID 720579; calls by dose curve; tested in A549 cells; also: potency is read from the fitted curve at half-maximal effect; nearly all actives have a fitted effect of over 35% in size
Lassa entry inh: inhibitors of Lassa virus binding or cell entry; Lassa virus pseudotype entry inhibition, cell reporter; Potency, µM (series often up to 37.9 µM), for inactives: top-dose activity change, negative = inhibition, usual class: inhibitors; hit rate 1.2% among 300,000; calls by dose curve; tested in HEK293 cells; also: potency is read from the fitted curve at half-maximal effect; nearly all actives have a fitted effect of over 50% in size
HCMV inh: blocks human cytomegalovirus replication; HFF cells, HCMV-luciferase reporter, 72 h; stronger effect = lower value; activity change, negative = inhibition, % at 57.5 µM; hit rate 4.5% among 410,000; in the data active = activity change below about -60%; inconclusive = no clear call, values can overlap the other calls; inactive = above about -39%
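Two compound doses tested in HFFs infected with HCMV-luciferase, MOI 1 PFU/cell, 72 h at 37C. Lysate luminescence read with OneGlo; data normalized against buffer-only and 10uM Salinomycin inhibitor controls.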
FMDV antiviral: blocks foot and mouth disease virus; hit rate 1.2% among 410,000; AID 1159524; Potency, µM (doses to about 57.9 µM), for inactives: at the highest dose activity change, negative = inhibition, usual class: inhibitors; FMDV antiviral cell-based qHTS; calls by dose curve; tested in HEK293T cells; also: read-out not given here; potency is read from the fitted curve at half-maximal effect; nearly all actives have a fitted effect of over 45% in size
Vaccinia Venus: vaccinia inhibition (Venus reporter); Potency, µM (doses to about 36.5 µM), for inactives: at the top dose activity change, negative = inhibition, usual class: inhibitors; Vaccinia virus Venus reporter expression, fluorescence; AID 720580; hit rate 0.46% among 330,000; calls by dose curve; tested in A549 cells; also: potency is read from the fitted curve at half-maximal effect; nearly all actives have a fitted effect of over 30% in size
Marburg entry inh: Marburg virus entry inhibition | hit rate 1.8% among 300,000 | Marburg virus pseudotyped entry inhibition, cell reporter | Potency, µM (titrated, usually from 37.8 µM), inactives show top-dose activity change, negative = inhibition, actives largely listed as inhibitors; calls by dose curve; tested in HEK293 cells; also: potency is read from the fitted curve at half-maximal effect
The depositor's hits bear a star; i = inactive; ? = inconclusive; . = not tested or not shown; + = active, no number; [ ] = another dose, or the depositor's remark. Compounds with a hit are over-represented: about 6.5% of the library has one in this group of screens. % is scaled to controls: 0 for no effect and ±100 for the full control effect.

SMILES	Vaccinia mCherry	Lassa entry inh	HCMV inh	FMDV antiviral	Vaccinia Venus	Marburg entry inh
Cn1c(=NC(=O)c2ccc(S(=O)(=O)N3CCCC3)cc2)sc2cc(F)ccc21	-11%	-1%[46.1 µM]	22	-10%	-7%	.
O=C(c1ccc2c(c1)N(Cc1ccc(F)cc1)C(=O)c1ccccc1S2(=O)=O)N1CCCCCC1	-14%	-23%[46.1 µM]	?	4%	-15%	-15%[46.1 µM]
N=C1S/C(=C\c2ccccc2F)C(=O)N1c1ccc(F)cc1	.	7%	-27	-1%	.	-8%
CC(Oc1ccccc1)C(=O)Nc1cccc(-c2nc3ccccc3[nH]2)c1 (stereo unspecified)	.	-27%	28	-20%	-15%	?
O=C(CCCOc1ccc(Cl)cc1Cl)Nc1ccncc1	-10%	2%	-61*	.	-28%	-12%
O=C1/C(=C\c2cccs2)N=C(c2cccs2)N1Nc1ccccc1	-4%	-4%	-78*	.	-15%	-6%
O=C1CC(c2ccccc2C(F)(F)F)c2c(c3ccccc3[nH]c2=O)O1 (stereo unspecified)	-21%	11%[46.1 µM]	-1	0%	-19%	15%[46.1 µM]
Cc1ccc(-n2nc(CO)c(C(=O)NC(C)c3ccccc3)n2)cc1C (stereo unspecified)	-10%	?	-63*	?	-23%	-4%[46.1 µM]
O=C(Nc1ccc2nc3ccccc3nc2c1)c1ccccc1	10µM*	11µM*	91	-24%	?	?
COCCCNC(=O)c1cnn(-c2ccccc2Cl)c1C1CCN(C(=O)OC(C)(C)C)CC1	-11%	?	+	-5%	-2%	.
COc1ccc(CCNc2nc(-c3ccccn3)cs2)cc1OC	.	.	0	-14%	.	.
N#CC1=C(SCC(=O)NC23CC4CC(CC(C4)C2)C3)NC(=O)C(C#N)C12CCCCC2 (stereo unspecified)	10µM*	-27%	-66*	?	13µM*	?
C/C(=N\NC(=S)Nc1ccccc1C)c1cc2ccccc2o1	?	?	?	-18%	-21%	?
COc1ccc2c(c1)c1c(c(=O)n(CCc3ccccc3)c(=O)n1Cc1cccc(Cl)c1)n2C	-7%	13%[46.1 µM]	4	-18%	3%	.
OC(CN1CCOCC1)CN1CCOCC1	i	3%	-65*	-4%	5%	0%
Nc1c(-c2ccccc2)c(CSc2nc3ccccc3[nH]2)nn1-c1cccc(Cl)c1	?	?	-95*	?	?	?
O=C(CN1C(=O)COc2ccc(S(=O)(=O)N3CCCC3)cc21)Nc1cccc(F)c1	.	.	-5	0%	.	.
COc1ccc(NC(=O)C2Cc3c(-c4ccc(NC(C)=O)cc4)ccnc3O2)cc1OC (stereo unspecified)	i	.	-36	-14%	3%	.
O=C1CCC[C@H]2[C@@H](Cc3ccccc3)[C@@H](NS(=O)(=O)c3cccs3)CC[C@]23CCCN13	.	.	0	.	.	.
Cc1cc(NC(=O)CSc2nnc(-c3ccccc3)o2)no1	-12%	0%[46.1 µM]	15	-3%	-11%	7%[46.1 µM]
CC(=O)c1c(C)[nH]c(C(=O)CN2CCN(S(=O)(=O)c3ccc(C(C)C)cc3)CC2)c1C	.	.	-27	?	.	.
C[C@@H](C(=O)O)c1ccc(C[C@@H]2CCCC2=O)cc1	.	.	.	.	.	22%
CCOC(=O)Nc1ccc(NS(=O)(=O)c2ccc(C)cc2)cc1	-7%	12µM*	56	42%	-23%	-20%
COc1ccccc1NS(=O)(=O)c1ccc(N/N=C/C=C/c2ccccc2[N+](=O)[O-])c([N+](=O)[O-])c1	-8%	20%	-28	6%	-7%	-18%
O=C(CN1C(=O)CCc2cc(Br)ccc21)Nc1ccc(OC(F)(F)F)cc1	1%	-6%[46.1 µM]	11	-12%	-4%	.
SMILES	Vaccinia mCherry	Lassa entry inh	HCMV inh	FMDV antiviral	Vaccinia Venus	Marburg entry inh
CCN(CC)CCN(C(=O)c1ccc2c(c1)CCCC2)c1nc2ccc(C)cc2s1	-24%	?	10	?	-17%	10µM*
Oc1cc2cc(-c3csc(-c4ccc(F)cc4)n3)ccc2[nH]1	-23%	.	.	.	-13%	.
CC(=O)NC12CC3CC(C)(C1)CC(NC(C)=O)(C3)C2	i	36%[14.3 µM]	-69*	12%	-17%	1%
CCOC(=O)c1c(C)[nH]c(CCC(=O)NCCCN2CCN(c3cc(Cl)ccc3C)CC2)c1C	?	?	-97*	?	?	.
CCOc1ccc(CCNC(=O)c2cc3c(=O)oc4ccc(C)cc4c3s2)cc1OCC	0%	9%[46.1 µM]	13	1%	-5%	13%[46.1 µM]
COc1ccccc1N(CC(=O)Nc1ccc2c(c1)OCO2)S(=O)(=O)c1ccc(C)cc1	-8%	-13%[46.1 µM]	-24	66%	-8%	-5%[46.1 µM]
CN(CC(=O)Nc1cccc(Cl)c1)S(=O)(=O)c1ccc2[nH]c3c(c2c1)CCCC3	-12%	-13%[46.1 µM]	-19	-28%	-6%	.
